# Source: paper PMC5540273 (PLoS ONE, 2017)
# Values joined by “and” are separate entries in the source; they are usually repeats but may differ in a detail not shown here. Equal values may be shown once. Read-outs that look alike come from different tables or passages of the source.
# What was measured:
# [1] = tested on: MYO3B; settings: concentration: 1 μM, replicates: in singlicate, n = 1
# [2] = tested on: T1, NDR1; settings: concentration: 1 μM, replicates: in singlicate, n = 1
# T1 construct: gene STK38
# [3] = tested on: NDR2; settings: concentration: 1 μM, replicates: in singlicate, n = 1
# [4] = tested on: NEK10; settings: concentration: 1 μM, replicates: in singlicate; n = 1
# [5] = tested on: NEK11; settings: concentration: 1 μM, replicates: in singlicate; n = 1
# [6] = tested on: NEK1; settings: concentration: 1 μM, replicates: in singlicate, n = 1
# [7] = tested on: NEK2; settings: concentration: 1 μM, replicates: in singlicate, n = 1
# [8] = tested on: NEK3; settings: concentration: 1 μM, replicates: in singlicate, n = 1
# [9] = tested on: NEK4; settings: concentration: 1 μM, replicates: in singlicate; n = 1
# [10] = tested on: NEK5; settings: concentration: 1 μM, replicates: in singlicate, n = 1
# [11] = tested on: NEK6; settings: concentration: 1 μM, replicates: in singlicate; n = 1
# [12] = tested on: NEK7; settings: concentration: 1 μM, replicates: in singlicate, n = 1
# [13] = tested on: NEK9; settings: concentration: 1 μM, replicates: in singlicate, n = 1
# [14] = tested on: T2, NIK; settings: concentration: 1 μM, replicates: in singlicate, n = 1
# T2 construct: gene MAP3K14
# [15] = tested on: T3, NIM1; settings: concentration: 1 μM, replicates: in singlicate, n = 1
# T3 construct: gene MGC42105
# [16] = tested on: NLK; settings: concentration: 1 μM, replicates: in singlicate, n = 1
# [17] = tested on: T4, OSR1; settings: concentration: 1 μM, replicates: in singlicate; n = 1
# T4 construct: gene OXSR1
# [18] = tested on: PAK1; settings: concentration: 1 μM, replicates: in singlicate, n = 1
# [19] = tested on: PAK2; settings: concentration: 1 μM, replicates: in singlicate, n = 1
# [20] = tested on: PAK3; settings: concentration: 1 μM, replicates: in singlicate, n = 1
# 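Note: KINOMEscan kinase panel screen.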
smiles,measurement,setting,value
Cc1nnc(-c2ccc3ncc(-c4ccc(S(C)=O)cc4)n3c2)o1 (stereo not shown),%Inh,[1],0%
same,%Inh,[2],0%
same,%Inh,[3],0%
same,%Inh,[4],0%
same,%Inh,[5],0%
same,%Inh,[6],0%
same,%Inh,[7],12%
same,%Inh,[8],36%
same,%Inh,[9],0%
same,%Inh,[10],0%
same,%Inh,[11],12%
same,%Inh,[12],0%
same,%Inh,[13],0%
same,%Inh,[14],0%
same,%Inh,[15],0%
same,%Inh,[16],0%
same,%Inh,[17],9%
same,%Inh,[18],17%
same,%Inh,[19],3%
same,%Inh,[20],0%
NCC(NC(=O)c1cc(-c2cn[nH]c2)c(-c2ccnc3[nH]ccc23)s1)c1ccccc1.O=C(O)C(F)(F)F.O=C(O)C(F)(F)F (stereo not shown) [GSK1325775],%Inh,[1],0%
same,%Inh,[2],65%
same,%Inh,[3],70%
same,%Inh,[4],50%
same,%Inh,[5],15%
same,%Inh,[6],72%
same,%Inh,[7],43%
same,%Inh,[8],7%
same,%Inh,[9],0%
same,%Inh,[10],57%
same,%Inh,[11],0%
same,%Inh,[12],0%
same,%Inh,[13],10%
same,%Inh,[14],28%
same,%Inh,[15],38%
same,%Inh,[16],0%
same,%Inh,[17],4%
same,%Inh,[18],19%
same,%Inh,[19],32%
same,%Inh,[20],39%
C[C@@H](Oc1cc(-n2cnc3ccc(NC(=O)NC(C)(C)C)cc32)sc1C(N)=O)c1ccccc1Cl [GSK346294],%Inh,[1],0%
same,%Inh,[2],17%
same,%Inh,[3],17%
same,%Inh,[4],0%
same,%Inh,[5],0%
same,%Inh,[6],0%
same,%Inh,[7],5%
same,%Inh,[8],5%
same,%Inh,[9],0%
same,%Inh,[10],26%
same,%Inh,[11],0%
same,%Inh,[12],4%
same,%Inh,[13],16%
same,%Inh,[14],21%
same,%Inh,[15],19%
same,%Inh,[16],19%
same,%Inh,[17],18%
same,%Inh,[18],15%
same,%Inh,[19],14%
same,%Inh,[20],15%
Cn1cc(-c2ccc3c(c2)CCN3C(=O)Cc2ccccc2Cl)c2c(N)ncnc21 [GSK2608885],%Inh,[1],33%
same,%Inh,[2],21%
same,%Inh,[3],0%
same,%Inh,[4],0%
same,%Inh,[5],0%
same,%Inh,[6],0%
same,%Inh,[7],79%
same,%Inh,[8],0%
same,%Inh,[9],5%
same,%Inh,[10],7%
same,%Inh,[11],3%
same,%Inh,[12],17%
same,%Inh,[13],33%
same,%Inh,[14],8%
same,%Inh,[15],7%
same,%Inh,[16],86%
same,%Inh,[17],10%
same,%Inh,[18],44%
same,%Inh,[19],13%
same,%Inh,[20],28%
Cc1c(Cn2c(C)nn3c(=O)cc(N4CCOC(C)C4)nc23)cccc1C(F)(F)F (stereo not shown) [GSK2344444],%Inh,[1],0%
same,%Inh,[2],0%
same,%Inh,[3],0%
same,%Inh,[4],2%
same,%Inh,[5],0%
same,%Inh,[6],0%
same,%Inh,[7],3%
same,%Inh,[8],0%
same,%Inh,[9],22%
same,%Inh,[10],0%
same,%Inh,[11],0%
same,%Inh,[12],1%
same,%Inh,[13],14%
same,%Inh,[14],12%
same,%Inh,[15],3%
same,%Inh,[16],0%
same,%Inh,[17],23%
same,%Inh,[18],0%
same,%Inh,[19],0%
same,%Inh,[20],20%
Cl.Nc1ncnc2occ(-c3ccc(NC(=O)Nc4cc(C(F)(F)F)ccc4F)cc3)c12 [SB-707548],%Inh,[1],57%
same,%Inh,[2],29%
same,%Inh,[3],40%
same,%Inh,[4],1%
same,%Inh,[5],0%
same,%Inh,[6],40%
same,%Inh,[7],37%
same,%Inh,[8],1%
same,%Inh,[9],5%
same,%Inh,[10],30%
same,%Inh,[11],0%
same,%Inh,[12],0%
same,%Inh,[13],76%
same,%Inh,[14],36%
same,%Inh,[15],28%
same,%Inh,[16],26%
same,%Inh,[17],3%
same,%Inh,[18],24%
same,%Inh,[19],30%
same,%Inh,[20],15%
CCc1ccnc(/C=C/c2n[nH]c3cc(Sc4ccccc4C(=O)NC)ccc23)c1,%Inh,[1],0%
same,%Inh,[2],7%
same,%Inh,[3],0%
same,%Inh,[4],4%
same,%Inh,[5],0%
same,%Inh,[6],0%
same,%Inh,[7],0%
same,%Inh,[8],1%
same,%Inh,[9],0%
same,%Inh,[10],0%
same,%Inh,[11],0%
same,%Inh,[12],0%
same,%Inh,[13],0%
same,%Inh,[14],0%
same,%Inh,[15],0%
same,%Inh,[16],0%
same,%Inh,[17],0%
same,%Inh,[18],0%
same,%Inh,[19],0%
same,%Inh,[20],0%
O=C1Cc2cc(Nc3nc(NCc4cccc(S(=O)(=O)C(F)(F)F)c4)ncc3C(F)(F)F)ccc2N1,%Inh,[1],0%
same,%Inh,[2],9%
same,%Inh,[3],0%
same,%Inh,[4],36%
same,%Inh,[5],0%
same,%Inh,[6],10%
same,%Inh,[7],9%
same,%Inh,[8],12%
same,%Inh,[9],5%
same,%Inh,[10],14%
same,%Inh,[11],14%
same,%Inh,[12],0%
same,%Inh,[13],0%
same,%Inh,[14],4%
same,%Inh,[15],26%
same,%Inh,[16],4%
same,%Inh,[17],4%
same,%Inh,[18],0%
same,%Inh,[19],0%
same,%Inh,[20],1%
CNc1ncnc2[nH]ncc12 [SKF-18355],%Inh,[1],34%
same,%Inh,[2],46%
same,%Inh,[3],23%
same,%Inh,[4],16%
same,%Inh,[5],0%
same,%Inh,[6],0%
same,%Inh,[7],0%
same,%Inh,[8],26%
same,%Inh,[9],0%
same,%Inh,[10],0%
same,%Inh,[11],0%
same,%Inh,[12],0%
same,%Inh,[13],0%
same,%Inh,[14],31%
same,%Inh,[15],21%
same,%Inh,[16],0%
same,%Inh,[17],0%
same,%Inh,[18],0%
same,%Inh,[19],43%
same,%Inh,[20],0%
Cl.Cl.Cl.Fc1ccc(-c2ncn(C3CCNCC3)c2-c2ccnc(Nc3ccccc3)n2)cc1 [SB-238039],%Inh,[1]; 1 µM,20% and 21%
same,%Inh,[2]; 1 µM,37% and 6%
same,%Inh,[3]; 1 µM,8% and 0%
same,%Inh,[4],0%
same,%Inh,[5],0%
same,%Inh,[6]; 1 µM,15% and 0%
same,%Inh,[7]; 1 µM,0% and 2%
same,%Inh,[8]; 1 µM,23% and 29%
same,%Inh,[9],0%
same,%Inh,[10]; 1 µM,0% and 15%
same,%Inh,[11],0%
same,%Inh,[12]; 1 µM,0% and 24%
same,%Inh,[13]; 1 µM,0% and 19%
same,%Inh,[14]; 1 µM,5% and 12%
same,%Inh,[15]; 1 µM,35% and 19%
same,%Inh,[16]; 1 µM,90.5% and 89%
same,%Inh,[17],14%
same,%Inh,[18]; 1 µM,16% and 0%
same,%Inh,[19]; 1 µM,51% and 14%
same,%Inh,[20]; 1 µM,43% and 50%
CN1c2ccc(NCc3ccc(F)cc3)cc2-c2c(cnn2C)S1(=O)=O,%Inh,[1],0%
same,%Inh,[2],22%
same,%Inh,[3],0%
same,%Inh,[4],2%
same,%Inh,[5],0%
same,%Inh,[6],0%
same,%Inh,[7],0%
same,%Inh,[8],33%
same,%Inh,[9],0%
same,%Inh,[10],0%
same,%Inh,[11],0%
same,%Inh,[12],0%
same,%Inh,[13],0%
same,%Inh,[14],7%
same,%Inh,[15],4%
same,%Inh,[16],0%
same,%Inh,[17],0%
same,%Inh,[18],0%
same,%Inh,[19],1%
same,%Inh,[20],0%
